In ChEMBL document CHEMBL4513216, “Probing the Open Global Health Chemical Diversity Library for Multistage-Active Starting Points for Next-Generation Antimalarials” (ACS Infect Dis, 2020):
Out of some 65,000 compounds screened, about 2,100 (3.2%) showed an effect of 50% or more. The median lay at about -52%. The sample as a whole holds a higher share of strong results than the screen did.

System: Plasmodium falciparum
Assay: Screen against P. falciparum Asexual Blood Stage (ABS), at 5uM
Assay type: functional, Dd2
Conditions: tested at 5 uM

Compared with Nc1cc(-c2c[nH]nc2C2CCCCN2C(=O)C2CCCC2)ccn1 (stereo not drawn), CC(C)Nc1nc(-c2ccccc2)nc2c1CCN(C(=O)C1CC1)CC2 is higher in INHIBITION: -12.7% for the first, 27.8% for the second.

Compared with Cc1ccc(NC(=O)Cn2ncc(SCC(N)=O)c(Cl)c2=O)c(F)c1, Cc1ccc(C)c(OC2CCN(C(=O)CNc3ccccc3Cl)CC2)c1 is lower in INHIBITION: -57.4% for the first, -76.6% for the second.

Compared with COc1ccccc1NC(=O)N(CCO)Cc1ccsc1, CN(CCc1ccccn1)Cc1nccn1Cc1ccccc1 is higher in INHIBITION: -19.5% for the first, 57.9% for the second.

Going from O=C(NC1CCC1)[C@H]1CCS(=O)(=O)[C@@H]2CN(CCc3ccccc3)C[C@H]12 to O=C(CC1CC1)N[C@@H]1CN(C(=O)c2ccsc2)C[C@@H]2CCCO[C@@H]21, the INHIBITION rises from -96.2% to -17.8%.

First: Cc1nc(CN2CCCN(C(=O)c3cccnc3O)CC2)cs1
Second: Cc1nc(CC(=O)N2CCn3c(nnc3C(C)C)C2)cs1
The INHIBITION of the first is lower: 49.4% for the first, 51.5% for the second.

First: CCOc1ccc(NC(C)=O)cc1S(=O)(=O)Nc1cc(C)on1
Second: CCOc1cc(C=Cc2ncc(C(=O)NC)s2)ccc1OC
The INHIBITION of the first is lower: -90.8% for the first, 25.6% for the second.

First: CCc1nc(CC(=O)N2CCn3c(nnc3C(F)(F)F)C2)cs1
Second: CCc1nc(CC(=O)N2CCn3c(C)nnc3C2)cs1
The INHIBITION of the first is lower: -206% for the first, -18.3% for the second.

Going from CC(C)c1nnc2n1CCN(C(=O)Cc1csc(C(C)(C)C)n1)C2 to CCc1nc(CC(=O)N2CCn3c(nnc3C(C)C)C2)cs1, the INHIBITION falls from 20.2% to -56.3%.

Going from CCc1nc(CC(=O)N2CCn3c(CC)nnc3C2)cs1 to CCc1nnc2n1CCN(Cc1cccc3c1OCCO3)C2, the INHIBITION falls from 52% to 43.7%.

First: c1coc(COCc2ncn3c2CN(Cc2cccs2)CCC3)c1
Second: O=S(=O)(c1cccs1)N1Cc2nc(CN3CCCC3)oc2C1
The INHIBITION of the first is lower: -87% for the first, -84.5% for the second.

Going from O=C(C1NCCc2[nH]cnc21)N1CCC2(C=Cc3ccccc32)CC1 (stereo not drawn) to Cn1nccc1C(=O)N1CC[C@]2(C[C@H](OCc3ccccn3)CO2)C1, the INHIBITION falls from -16.1% to -58%.

Compared with O=C(c1cccc(Cl)c1)N1CC[C@H]2[C@H]1CCN2CC1CC1, Cn1cc(N2C(=O)CC[C@@H]3[C@H]2CCN3C(=O)c2cscn2)cn1 is higher in INHIBITION: -55.8% for the first, -22.8% for the second.

Going from CCN(C1CCN(Cc2ncc(C(C)(C)C)o2)CC1)S(C)(=O)=O to Cc1cc(C)cc(CN2C[C@@H]3OCCN(CC(=O)N(C)C)[C@@H]3C2)c1, the INHIBITION falls from -26.2% to -93.1%.

Going from CS(=O)(=O)N1CCC(c2nc3ccc(-c4cccc(F)c4)cn3n2)CC1 to CCCN1CCC(c2nc3ccc(-c4cccc(OC)c4)cn3n2)CC1, the INHIBITION rises from -44.9% to -23.2%.

First: CC1(C)CN(Cc2c[nH]c(CC3CCCC3)n2)CC[C@]1(C)O
Second: OC1(CN2CCCCC2)CCN(Cc2c[nH]c(CC3CCCC3)n2)C1 (stereo not drawn)
The INHIBITION of the first is lower: -29.5% for the first, 54.6% for the second.

Compared with OC1(CN2CCCC2)CCCN(Cc2c[nH]c(CC3CCCC3)n2)C1 (stereo not drawn), Cc1c(C)n(CC(O)CN2CCCCCC2)c2c(Cl)cccc12 (stereo not drawn) is higher in INHIBITION: 37.2% for the first, 51.6% for the second.

Compared with CN(C)c1ccc(C(=O)NCc2cccnc2-n2cncn2)cc1F, Cc1cccc(C)c1NC(=O)c1cccc(CN2CCCC2C)c1 (stereo not drawn) is higher in INHIBITION: -20.3% for the first, 49.8% for the second.

First: CN(CCc1ccncc1)Cc1nccn1Cc1ccccc1
Second: CN(Cc1ccncc1)Cc1nccn1Cc1ccccc1
The INHIBITION of the first is higher: 42.2% for the first, -37.9% for the second.

Compared with CCN(Cc1ccco1)C(=O)C1=NN(c2ccccc2)C(=O)CN1, CCN(C(=O)C1=NN(c2ccccc2)C(=O)CN1)c1ccccc1 is lower in INHIBITION: 60.6% for the first, -66.6% for the second.

Compared with Cc1ccc(N2N=C(C(=O)N(C)Cc3ccco3)NCC2=O)cc1, CC1CCCN1Cc1cccc(C(=O)Nc2ccc3c(c2)CCC3=O)c1 (stereo not drawn) is higher in INHIBITION: -13.2% for the first, 30.1% for the second.

Going from CN(CC(=O)Nc1cccnc1)C1CCCN(c2cccnn2)C1 (stereo not drawn) to COC[C@H]1CCCN1c1nccc(-c2cnn(-c3ccccc3C)c2)n1, the INHIBITION falls from 8.25% to -32.9%.

Going from CC(=O)NCCNCc1cn(CCN2CCSCC2)nc1C to CCc1nc(C)c(C(=O)NCCn2nc3ccccn3c2=O)s1, the INHIBITION falls from -18% to -71.9%.

Going from Cc1nc(C)c(C(=O)NCCn2nc3ccccn3c2=O)s1 to Cc1nc(C(C)C)sc1C(=O)NCCn1nc2ccccn2c1=O, the INHIBITION rises from -42% to 59.1%.

Going from Cn1cnc2c1CCN(CC(O)c1ccc3c(c1)OCCO3)C2 (stereo not drawn) to CCc1nnc2n1CCN(CC(O)c1ccc3c(c1)OCCO3)C2 (stereo not drawn), the INHIBITION rises from -106% to 66.3%.

First: COCC(=O)N1CCC2(CC1)CN(c1ccsc1)C(=O)CO2
Second: CC(=O)N1CCC2(CCN(Cc3cccc(F)c3)CC2)CC1
The INHIBITION of the first is higher: -11.6% for the first, -58.8% for the second.

Compared with Cc1noc(C)c1CN1CCC2(CCN(Cc3cccc(F)c3)CC2)C1, CN(C)CC(=O)N1CCC2(CCN(Cc3cccc(F)c3)CC2)C1 is lower in INHIBITION: 67.9% for the first, 36.4% for the second.

First: CC(=O)N1CC2(CCN(Cc3ccc(Cl)cc3)C2)Cc2ccccc21 (stereo not drawn)
Second: CN(Cc1ccncc1)CC1CCCN(CCc2ccc(Cl)cc2)C1 (stereo not drawn)
The INHIBITION of the first is higher: 9.12% for the first, -23.8% for the second.

Going from Cc1c(C)n(CC(O)CN2CCC(O)CC2)c2c(Cl)cccc12 (stereo not drawn) to Cc1c(C)n(CC(O)CN2CCOCC2)c2c(Cl)cccc12 (stereo not drawn), the INHIBITION falls from 44.9% to -15.7%.

Compared with CCN1CC(C(=O)NCCOc2ccc3c(c2)OCO3)CC1=O (stereo not drawn), COc1ccc(NC(=O)c2cccc(CN3CCCC3C)c2)cc1OC (stereo not drawn) is higher in INHIBITION: -196% for the first, 51.1% for the second.

First: Cc1nc(CN(C)CC2CCCN(CCc3ccc(Cl)cc3)C2)n(C)n1 (stereo not drawn)
Second: Cc1noc(CN(C)CC2CCCN(CCc3ccc(Cl)cc3)C2)n1 (stereo not drawn)
The INHIBITION of the first is higher: 54.3% for the first, -72.6% for the second.

Compared with O=C([C@H]1C[C@@H]2CCN(c3cccc(F)c3)C[C@H]2O1)N1CCCC1, Cc1nnc(N2CCCC3(CN(Cc4ccc(F)cc4)CCO3)C2)o1 (stereo not drawn) is lower in INHIBITION: -20.3% for the first, -65.4% for the second.

Going from CCc1nc(C2CCCN2CCCSC)no1 (stereo not drawn) to CCOCCNc1nc(-c2ccncc2)nc2c1CCNCC2, the INHIBITION falls from 42.3% to -46.1%.

First: O=c1c(NCc2ccncc2)c(NCC(O)CN2CCOCC2)c1=O (stereo not drawn)
Second: c1csc(CCNc2nc(-c3ccncc3)nc3c2CCNCC3)c1
The INHIBITION of the first is lower: -27% for the first, 53.5% for the second.

Going from Cc1cc(C)cc(CNC(C)c2c(C)nn(C)c2C)c1 (stereo not drawn) to Cc1ccc(CCNc2nc(-c3ccncc3)nc3c2CCNCC3)o1, the INHIBITION falls from 49.4% to -88.2%.
